# PubChem BioAssay (NCATS)
# Inconclusive results are not listed. The source made the active and inactive calls. Calls come from the whole dose curve; as a rule, active = well fitted inhibition curve with a large enough effect; inconclusive = small, poorly fitted or top-dose-only effect; inactive = flat fitted curve, though single readings scatter.
# Tested on: CRL-7250
# Assay: qHTS assay to identify novel small-molecules to repurpose for Merkel cell carcinoma treatment (AID 1296009); note: nearly all actives have a fitted effect of over 60% in size
# Conditions: MCC and control cell lines, CellTiter-Glo viability, 72 h; series mostly up to 92 µM; activity change, negative = cytotoxicity: at the top concentration
# How it was run: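 72 hr, 37 degree celsius; NPC 8-pt / MIPE 11-pt dose response; compound pinned in DMSO; CellTiter-Glo, 10 min RT, luminescence; normalized to no-cell and DMSO controls.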
row,SMILES,outcome
1,CC1(C)CC[C@]2(C(=O)O)CC[C@]3(C)C(=CCC4[C@@]5(C)C[C@@H](O)[C@H](O)[C@@](C)(CO)C5[C@H](O)C[C@]43C)[C@@H]2C1 (stereo not given in full),inactive [at 17.4 µM]
2,C=CC(C)(CC/C=C(\C)CC/C=C(\C)CC(O)/C=C(\C)C(=O)O)O[C@@H]1O[C@H](CO)[C@@H](O)[C@H](O)[C@H]1O[C@@H]1O[C@H](CO)[C@@H](O)[C@H](O)[C@H]1O (stereo not given in full),inactive [at 17.4 µM]
3,Nc1c(-c2ccccc2)nc(Cl)c2c(O)n[nH]c(=O)c12,inactive
4,COc1cc([C@H]2OC[C@]3(OC(C)=O)[C@@H](c4ccc(O[C@@H]5O[C@H](CO)[C@@H](O)[C@H](O)[C@H]5O)c(OC)c4)OC[C@H]23)ccc1O,inactive [at 17.4 µM]
5,CC1(C)CC[C@]2(C(=O)O)CC[C@]3(C)C(=CCC4[C@@]5(C)C[C@H](O)[C@H](O[C@@H]6OC[C@H](O)[C@H](O)[C@H]6O)[C@@](C)(CO)C5CC[C@]43C)[C@@H]2C1 (stereo not given in full),inactive [at 17.4 µM]
6,C[C@@H]1O[C@@H](OC[C@H]2O[C@@H](OCc3ccccc3)[C@H](O)[C@@H](O)[C@@H]2O)[C@H](O)[C@H](O)[C@H]1O,inactive [at 17.4 µM]
7,CCC/C=C/C=C/C1CC(O)C(O)C(=O)C1CO (stereo not given),inactive
8,c1nc(NC2CCCCCC2)c2cc(CNC[C@H]3CCCO3)sc2n1,inactive
9,O=C(Nc1ccccc1)N1CCN(Cc2ccc3ccccc3n2)CC1,inactive
10,C[C@H]1O[C@@H](O[C@H]2CC[C@@]3(C)C(CC[C@]4(C)C3CC=C3C5CC(C)(C)CC[C@]5(C(=O)O)CC[C@]34C(=O)O)C2(C)C)[C@H](O)[C@@H](O)[C@@H]1O (stereo not given in full),inactive [at 17.4 µM]
